The target of assay [1] is ATP-dependent 6-phosphofructokinase (Trypanosoma brucei brucei) (UniProt O15648). The assay is described as follows: qHTS Assay to Find Inhibitors of T. brucei phosphofructokinase: hit validation (AID 492961).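 Note: luminescence reports ADP formed as PFK phosphorylates fructose-6-phosphate with ATP.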 The method in brief: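 PFK 1.25 nM, F6P 0.5 mM, ATP 0.1 mM, MgCl2 5 mM, 0.1 M TEA pH 8.0, Tween20 0.01%, BSA 0.1%; 45 min RT. ADP-Glo two-step detection, luminescence. qHTS titration; curve fitting with curve-class categorization.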
ATP-dependent 6-phosphofructokinase (Trypanosoma brucei brucei), sequence (O15648 whole entry, looked up): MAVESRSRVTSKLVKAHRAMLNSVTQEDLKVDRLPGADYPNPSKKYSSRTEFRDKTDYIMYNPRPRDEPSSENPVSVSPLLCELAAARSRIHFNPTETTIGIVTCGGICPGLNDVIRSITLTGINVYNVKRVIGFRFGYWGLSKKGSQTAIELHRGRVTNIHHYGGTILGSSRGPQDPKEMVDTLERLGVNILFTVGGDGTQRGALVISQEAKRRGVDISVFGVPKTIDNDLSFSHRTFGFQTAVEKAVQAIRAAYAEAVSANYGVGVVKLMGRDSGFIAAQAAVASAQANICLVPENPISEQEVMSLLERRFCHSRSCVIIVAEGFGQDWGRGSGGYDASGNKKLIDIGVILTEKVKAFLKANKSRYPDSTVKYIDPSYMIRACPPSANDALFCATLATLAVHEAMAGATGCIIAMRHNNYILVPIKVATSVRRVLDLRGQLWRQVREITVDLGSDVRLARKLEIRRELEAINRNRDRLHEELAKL

Another assay concerns 7G8. The assay is described as follows: qHTS profiling for inhibitors of Plasmodium falciparum proliferation (AID 504749). Note: nearly all actives have a fitted effect of over 60% in size. Note: potency is the fitted concentration of half-maximal effect. The conditions noted are these: P. falciparum in erythrocytes, SYBR Green DNA, 72 h; series mostly up to 12.8 µM. Put shortly:
(§1)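 Quantitative HTS: compounds pinned into medium, infected erythrocytes added (0.3% parasitemia, 2.5% hematocrit), 72 h culture at 37 C under 5% CO2. Saponin/Triton lysis with SYBR Green I, overnight RT, then fluorescence read.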
For orientation: qHTS replaces the single test concentration by a dilution series.

The test system of a further assay is CP211. The description is as above. The settings on record: P. falciparum in erythrocytes, SYBR Green DNA, 72 h; series mostly up to 12.8 µM. Put shortly: as §1
A further assay concerns CP215. The assay is described as above. The settings on record: P. falciparum in erythrocytes, SYBR Green DNA, 72 h; series mostly up to 12.8 µM. Put shortly: as §1
The subject of a further assay is CP260. The description is as above. The conditions noted are these: P. falciparum in erythrocytes, SYBR Green DNA, 72 h; series mostly up to 12.8 µM. Put shortly: as §1
In the next assay the test system is CP269. Described as above. The conditions noted are these: P. falciparum in erythrocytes, SYBR Green DNA, 72 h; series mostly up to 12.8 µM. Put shortly: as §1
The subject of a further assay is CP297. Described as above. The conditions noted are these: P. falciparum in erythrocytes, SYBR Green DNA, 72 h; series mostly up to 12.8 µM. The method in brief:
as §1

Another assay has as its system CP315. The description is as above. The conditions noted are these: P. falciparum in erythrocytes, SYBR Green DNA, 72 h; series mostly up to 12.8 µM. Put shortly:
as §1

Another assay deals with CP335. Described as above. The conditions noted are these: P. falciparum in erythrocytes, SYBR Green DNA, 72 h; series mostly up to 12.8 µM. The method in brief:
as §1

The next assay deals with DFO2036. The assay is described as above. The settings on record: P. falciparum in erythrocytes, SYBR Green DNA, 72 h; series mostly up to 12.8 µM. Put shortly:
as §1

The test system of another assay is GB4. The description is as above. The settings on record: P. falciparum in erythrocytes, SYBR Green DNA, 72 h; series mostly up to 12.8 µM. Put shortly:
as §1

The next assay deals with PC26. Described as above. The settings on record: P. falciparum in erythrocytes, SYBR Green DNA, 72 h; series mostly up to 12.8 µM. Put shortly: as §1
Another assay deals with W2. Described as above. The settings on record: P. falciparum in erythrocytes, SYBR Green DNA, 72 h; series mostly up to 12.8 µM. The method in brief:
as §1

A further assay concerns P94_40. The assay is described as above. The settings on record: P. falciparum in erythrocytes, SYBR Green DNA, 72 h; series mostly up to 12.8 µM. The method in brief:
as §1

For assay [2], the target named is Cytochrome P450 2C9 (Homo sapiens) (UniProt P11712). Kind of assay: qHTS Assay for Inhibitors and Substrates of Cytochrome P450 2C9 (AID 883). Note: nearly all actives have a fitted effect of over 60% in size. Put shortly:
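Human CYP2C9 (10nM) hydroxylated Luciferin-H (100uM, at its KM) to luciferin in 25mM KPO4. Compound was preincubated 10 min at 37C, then NADPH regeneration started a 60 min reaction at 37C. Luminescence was read after detection reagent, normalized to 57uM sulphaphenazole.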

The test system of another assay is CP266. Kind of assay: qHTS profiling for inhibitors of Plasmodium falciparum proliferation (AID 504749). Note: nearly all actives have a fitted effect of over 60% in size. Note: potency is the fitted concentration of half-maximal effect. The conditions noted are these: P. falciparum in erythrocytes, SYBR Green DNA, 72 h; series mostly up to 12.8 µM. Put shortly: as §1
For assay [3], the target named is Cytochrome P450 2C19 (Homo sapiens) (UniProt P33261). Kind of assay: qHTS Assay for Inhibitors and Substrates of Cytochrome P450 2C19 (AID 899). Note: potency is the fitted concentration of half-maximal effect; nearly all actives have a fitted effect of over 60% in size. The method in brief: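 Human CYP2C19 (5nM) with Luciferin-H EGE at 10uM (its KM) in 50mM KPO4 was preincubated with compound for 10 min at 37C. NADPH regeneration started a 60 min 37C reaction. Luciferin was read by luminescence, normalized to 57uM ketoconazole.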
Cytochrome P450 2C19 (Homo sapiens), sequence (P33261 whole entry, looked up): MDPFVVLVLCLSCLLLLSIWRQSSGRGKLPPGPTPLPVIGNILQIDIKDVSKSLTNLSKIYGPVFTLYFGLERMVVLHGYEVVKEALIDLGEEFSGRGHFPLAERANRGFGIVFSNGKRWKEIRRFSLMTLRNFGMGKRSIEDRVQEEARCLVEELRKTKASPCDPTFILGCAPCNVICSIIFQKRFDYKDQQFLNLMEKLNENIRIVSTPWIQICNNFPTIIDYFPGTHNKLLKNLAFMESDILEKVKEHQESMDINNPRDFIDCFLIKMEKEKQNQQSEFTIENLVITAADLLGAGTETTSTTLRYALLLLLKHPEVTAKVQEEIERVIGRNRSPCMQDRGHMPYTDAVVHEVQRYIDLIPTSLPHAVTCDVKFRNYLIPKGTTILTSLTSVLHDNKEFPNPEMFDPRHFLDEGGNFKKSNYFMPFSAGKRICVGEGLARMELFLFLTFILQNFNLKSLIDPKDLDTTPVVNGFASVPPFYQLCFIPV

For assay [4], the target named is Cytochrome P450 3A4 (Homo sapiens) (UniProt P08684). The assay is described as follows: qHTS Assay for Activators of Cytochrome P450 3A4 (AID 885). Note: nearly all actives have a fitted effect of over 65% in size. Put shortly:
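Activators are scored by enhanced luminescence from CYP3A4 conversion of luciferin-PPXE (25uM, equal to KM) to luciferin, after 60 min at RT with an NADPH-regenerating system.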

Assay [5] deals with Cytochrome P450 2D6 (Homo sapiens) (UniProt P10635). Kind of assay: qHTS Assay for Inhibitors and Substrates of Cytochrome P450 2D6 (AID 891). Put shortly:
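Luminescent read-out of luciferin formed by 5 nM human CYP2D6 demethylating 30 uM Luciferin-ME EGE (Km level) over 60 min at room temperature after NADPH regeneration addition. Data normalized to full inhibition by 1.43 uM quinidine.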

Inconclusive results are not listed. Activity calls are given as the source filed them. Calls come from the whole dose curve; as a rule, active = well fitted curve in the direction sought with a large enough effect; inconclusive = small, poorly fitted or top-dose-only effect, or another doubt; inactive = no such curve, though single readings can be large; an effect the other way counts as inactive or inconclusive.

Cytochrome P450 2C9 (Homo sapiens), sequence (P11712 whole entry, looked up): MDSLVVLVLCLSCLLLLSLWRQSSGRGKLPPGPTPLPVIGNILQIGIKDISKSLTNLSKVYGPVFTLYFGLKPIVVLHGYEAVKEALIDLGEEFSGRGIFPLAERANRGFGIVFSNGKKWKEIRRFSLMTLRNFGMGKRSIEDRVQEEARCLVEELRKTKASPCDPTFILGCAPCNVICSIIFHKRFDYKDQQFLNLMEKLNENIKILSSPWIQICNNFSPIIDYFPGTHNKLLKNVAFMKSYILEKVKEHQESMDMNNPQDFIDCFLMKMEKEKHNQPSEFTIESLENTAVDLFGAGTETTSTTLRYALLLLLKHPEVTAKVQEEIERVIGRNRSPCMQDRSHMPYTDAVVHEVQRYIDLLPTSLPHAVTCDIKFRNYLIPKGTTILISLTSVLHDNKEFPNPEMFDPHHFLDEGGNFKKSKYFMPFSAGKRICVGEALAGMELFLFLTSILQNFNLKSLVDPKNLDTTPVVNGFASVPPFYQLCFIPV
Cytochrome P450 3A4 (Homo sapiens), sequence (P08684 whole entry, looked up): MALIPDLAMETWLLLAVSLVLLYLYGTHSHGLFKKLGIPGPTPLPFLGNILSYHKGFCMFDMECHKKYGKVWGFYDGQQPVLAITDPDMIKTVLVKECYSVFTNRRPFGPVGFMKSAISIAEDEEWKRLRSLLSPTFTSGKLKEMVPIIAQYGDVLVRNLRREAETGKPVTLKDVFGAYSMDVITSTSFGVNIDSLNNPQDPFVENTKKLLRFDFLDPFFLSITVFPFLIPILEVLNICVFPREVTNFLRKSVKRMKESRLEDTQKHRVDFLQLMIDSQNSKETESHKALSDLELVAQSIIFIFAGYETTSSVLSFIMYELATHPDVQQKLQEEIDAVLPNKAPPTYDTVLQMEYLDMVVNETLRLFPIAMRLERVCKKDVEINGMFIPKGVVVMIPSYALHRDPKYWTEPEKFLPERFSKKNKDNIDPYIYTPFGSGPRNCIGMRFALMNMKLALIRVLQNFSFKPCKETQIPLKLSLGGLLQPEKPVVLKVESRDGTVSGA
Cytochrome P450 2D6 (Homo sapiens), sequence (P10635 whole entry, looked up): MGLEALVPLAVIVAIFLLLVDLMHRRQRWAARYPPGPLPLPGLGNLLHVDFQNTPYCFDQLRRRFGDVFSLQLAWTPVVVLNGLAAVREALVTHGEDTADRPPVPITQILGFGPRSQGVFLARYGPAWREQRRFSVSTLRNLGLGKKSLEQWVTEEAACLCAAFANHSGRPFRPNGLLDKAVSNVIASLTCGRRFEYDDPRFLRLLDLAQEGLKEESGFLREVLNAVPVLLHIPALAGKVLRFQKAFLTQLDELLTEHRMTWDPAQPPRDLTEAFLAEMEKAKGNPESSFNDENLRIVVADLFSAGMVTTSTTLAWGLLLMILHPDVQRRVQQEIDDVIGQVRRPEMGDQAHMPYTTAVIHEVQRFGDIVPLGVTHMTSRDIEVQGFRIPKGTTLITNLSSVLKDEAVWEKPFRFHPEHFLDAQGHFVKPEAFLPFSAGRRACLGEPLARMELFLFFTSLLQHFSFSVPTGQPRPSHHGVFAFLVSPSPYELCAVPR

In the case of `O=C(NC[C@@H](O)CO)c1c(I)c(C(=O)NC[C@@H](O)CO)c(I)c(N(CCO)C(=O)CO)c1I`, the call in assay [1] was inactive. Also, the Potency entry in the assay on 7G8, with CP211, in the assay on CP215, with CP260, with CP269 and in the assay on CP297 was “inactive” throughout. Also, the Potency result in the assay on CP315, with CP335, in the assay with DFO2036, in the assay on GB4, with PC26 and in the assay on W2 was “inactive” in each case.
For the compound `COc1cc2nc(N3CCN(C(=O)[C@@H]4CCCO4)CC3)nc(N)c2cc1OC`, the call in assay [1] was inactive. Also, the Potency result in the assay with 7G8, in the assay with CP211, in the assay on CP215, with CP260, with CP269 and with CP297 was “inactive” in each case. Further, the Potency result in the assay with CP315, in the assay on CP335, with DFO2036, in the assay on GB4, with P94_40 and in the assay on PC26 was “inactive” throughout.
For `CCC(=O)O[C@@H]1[C@H](C)O[C@H](O[C@H]2[C@@H](N(C)C)[C@H](O)[C@@H](O[C@@H]3[C@@H](CC=O)C[C@@H](C)[C@@H](O)/C=C\C=C/C[C@@H](C)OC(=O)C[C@@H](OC(=O)CC)[C@H]3OC)O[C@H]2C)C[C@]1(C)O`, the compound was called inactive in [1]. Moreover, the Potency result with DFO2036, in the assay on GB4 and in the assay on PC26 was “inactive” in each case. For the same compound, in the assay with W2, the Potency was 2030 nM (active).
In the case of `C=CCSC[C@@H]1Nc2cc(Cl)c(S(N)(=O)=O)cc2S(=O)(=O)N1`, in [2], the Potency entry is “inactive”.
With `CC(C)(C)NC[C@H](O)COc1cccc2c1CCC(=O)N2`, in assay [1], the call was inactive. Further, the Potency result in the assay with 7G8, in the assay on CP211, with CP215, in the assay with CP260, in the assay with CP266 and in the assay on CP269 was “inactive” in each case. Moreover, the Potency entry with CP297, in the assay on CP315, in the assay on GB4, in the assay with P94_40, in the assay with PC26 and in the assay on W2 was “inactive” throughout.
For the compound `C=CCOc1ccccc1OC[C@H](O)CNC(C)C`, the Potency result (in [2]; in the assay on 7G8; in the assay on CP211; with CP260; in the assay on CP269; in the assay on CP335) was “inactive” throughout. Further, the Potency entry with DFO2036 and in the assay on PC26 was “inactive” in each case. In addition, in assay [1], the call was inactive. Also, the Potency with W2 is 1140 nM (active).
`C#C[C@@]1(O)CC[C@@H]2[C@@H]3CCC4=C(CCC(=O)C4)[C@H]3CC[C@]21C`: the Potency in [3] was 63.1 nM (active). For the same compound, in assay [1], the result was inactive.
For the compound `NC(=O)N[C@H]1NC(=O)NC1=O`, the call in assay [1] was inactive. Moreover, the Potency entry in the assay with 7G8, in the assay with CP211, in the assay on CP215, in the assay with CP260, in the assay with CP266 and in the assay on CP269 was “inactive” throughout. In addition, the Potency entry in the assay with CP297, in the assay with CP315, in the assay on CP335, in the assay with P94_40, in the assay with PC26 and in the assay on W2 was “inactive” throughout.
`C[C@H](Oc1ccccc1)C(=O)N[C@@H]1C(=O)N2[C@@H]1SC(C)(C)[C@@H]2C(=O)O`: the Potency entry in the assay on 7G8, in the assay with CP211, in the assay with CP215, in the assay on CP260, in the assay on CP266 and with CP269 was “inactive” throughout. Moreover, the Potency entry with CP297, in the assay with CP315, with DFO2036, in the assay with GB4, in the assay with P94_40 and in the assay on PC26 was “inactive” each time. In addition, the Potency entry in the assay with W2 is “inactive”.
As to `COc1ccc(C[C@@](C)(N)C(=O)O)cc1OC`, the call in assay [1] was inactive. In addition, the Potency entry in the assay on 7G8, in the assay with CP211, in the assay on CP215, in the assay on CP260, in the assay with CP266 and in the assay with CP269 was “inactive” in each case. Moreover, the Potency entry in the assay with CP297, in the assay on CP315, in the assay with DFO2036, in the assay on GB4, with P94_40 and in the assay with PC26 was “inactive” in each case. The Potency result with W2 is “inactive”.
Take `C=CCN1C(=CCO)[C@H]2C[C@H]3[C@@H]1CC[C@@]31c3ccccc3N3C=C4[C@@H]5N(/C=C/2[C@H]31)c1ccccc1[C@]51CC[C@H]2[C@H]1C[C@@H]4/C(=C/CO)N2CC=C`: the compound was classed as inactive in [1]. Moreover, the Potency entry with 7G8, in the assay with CP211, with CP215, with CP260, in the assay with CP266 and in the assay with CP269 was “inactive” throughout. Further, the Potency result in the assay with CP297, in the assay on CP315, in the assay with DFO2036, in the assay with GB4, with P94_40 and in the assay with PC26 was “inactive” throughout. Further, in the assay on W2, the Potency entry is “inactive”.
As for `CO[C@H]1[C@H](O[C@H]2O[C@@H](C)[C@@H](O[C@@H]3C[C@](C)(O)[C@H](OC(=O)CC(C)C)[C@H](C)O3)[C@@H](N(C)C)[C@@H]2O)[C@@H](CC=O)C[C@@H](C)[C@@H](O)/C=C\C=C/C[C@@H](C)OC(=O)C[C@H]1OC(C)=O`, the Potency result in assay [4] is “inactive”. Moreover, the compound was classed as inactive in [1]. The Potency with W2 is 1610 nM (active).
In the case of `NS(=O)(=O)c1cc2c(cc1Cl)N[C@@H](CC1CCCC1)NS2(=O)=O`, the Potency result (in [2]; with 7G8; in the assay with CP211; in the assay on CP215; with CP260; with CP266) was “inactive” each time. The Potency entry in the assay on CP269, with CP297, with CP315, with CP335, with DFO2036 and with GB4 was “inactive” throughout. Also, the Potency entry in the assay on P94_40, with PC26 and in the assay with W2 was “inactive” in each case. For the same compound, the result in [1] was inactive.
For `CC(=O)N(C[C@@H](C)C(=O)O)c1c(I)cc(I)c(N)c1I`, the Potency result (in assay [2]; with 7G8; with CP260; in the assay on CP335; in the assay with DFO2036; in the assay with P94_40) was “inactive” in each case.
In the case of `CC[N+](CC)(CC)CC[C@](O)(c1ccccc1)C1CCCCC1`, in assay [5], the Potency is 20 nM (active). In [1], the call was inactive. Also, the Potency entry in the assay on 7G8, in the assay with CP211, in the assay on CP215, with CP266, with CP269 and with CP297 was “inactive” in each case. The Potency entry in the assay with CP315, with CP335, in the assay on DFO2036, in the assay on GB4 and in the assay on P94_40 was “inactive” in each case.

The values above are taken from PubChem BioAssay (NCATS).
